Data taken from PubChem BioAssay (NCATS).
Records with an inconclusive call do not appear. Active and inactive are the calls of the source. The call rests on the fitted dose curve; in most records, active means well fitted cell-killing curve with a large enough effect; inconclusive means small, poorly fitted or top-dose-only effect, or effect the other way; inactive means flat fitted curve, though single readings scatter.

Tests used:
Assay in all cases: Primary qHTS to identify gynecologic anti-cancer compounds using libraries of approved drugs and bioactive compounds (AID 1345084); further: nearly all actives have a fitted effect of over 55% in size
[1] = system: C33A; conditions: Gynecologic cancer cell panel viability, ATPlite luminescence, 48 h; series mostly up to 57.5 µM
Procedure, shortened: (§1)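 Measured: luminescence after ATPlite addition (15 min, RT). Exposure: 48 h, 37 C, 5% CO2.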

[2] = system: CAOV3; conditions: Gynecologic cancer cell panel viability, ATPlite luminescence, 48 h; series mostly up to 57.5 µM
Procedure, shortened: as §1

[3] = system: CASKI; conditions: Gynecologic cancer cell panel viability, ATPlite luminescence, 48 h; series mostly up to 57.5 µM
Procedure, shortened: as §1

[4] = system: Es-2; conditions: Gynecologic cancer cell panel viability, ATPlite luminescence, 48 h; series mostly up to 57.5 µM
Procedure, shortened: as §1

[5] = system: HeLa; conditions: Gynecologic cancer cell panel viability, ATPlite luminescence, 48 h; series mostly up to 57.5 µM
Procedure, shortened: as §1

[6] = system: Hek293T; conditions: Gynecologic cancer cell panel viability, ATPlite luminescence, 48 h, control line for the selectivity index; series mostly up to 57.5 µM
Procedure, shortened: as §1

[7] = system: JEG-3; conditions: Gynecologic cancer cell panel viability, ATPlite luminescence, 48 h; series mostly up to 57.5 µM
Procedure, shortened: as §1

[8] = system: OV90; conditions: Gynecologic cancer cell panel viability, ATPlite luminescence, 48 h; series mostly up to 57.5 µM
Procedure, shortened: as §1

[9] = system: PA-1; conditions: Gynecologic cancer cell panel viability, ATPlite luminescence, 48 h; series mostly up to 57.5 µM
Procedure, shortened: as §1

[10] = system: SKOV3; conditions: Gynecologic cancer cell panel viability, ATPlite luminescence, 48 h; series mostly up to 57.5 µM
Procedure, shortened: as §1

[11] = system: Tov-21-G; conditions: Gynecologic cancer cell panel viability, ATPlite luminescence, 48 h; series mostly up to 57.5 µM
Procedure, shortened: as §1

[12] = system: Tov112D; conditions: Gynecologic cancer cell panel viability, ATPlite luminescence, 48 h; series mostly up to 57.5 µM
Procedure, shortened: as §1
On the % scale 0 is the no-effect control and ±100 the full control effect.

COC(=O)c1ccc(OC)cc1O[C@@H]1O[C@H](CO[C@@H]2OC[C@@H](O)[C@H](O)[C@H]2O)[C@@H](O)[C@H](O)[C@H]1O
inactive: Potency [1] | Potency [2] | outcome [3] | Potency [4] | Potency [5] | Potency [6] | Potency [7] | Potency [8] | Potency [9] | Potency [10] | Potency [11] | Potency [12]

OC[C@H]1O[C@@H](O[C@H]2[C@H](O)[C@@H](CO)O[C@@H](OCc3ccccc3)[C@@H]2O[C@@H]2OC[C@](O)(CO)[C@H]2O)[C@H](O)[C@@H](O)[C@@H]1O
inactive: Potency [1] | Potency [2] | outcome [3] | Potency [4] | Potency [5] | Potency [6] | Potency [7] | Potency [8] | Potency [9] | Potency [10] | Potency [11] | Potency [12]

COCC1OC(OC(C)(C)C2CCC3(C)C=C(C4CCC5C4(C)CC(O)C4OC(C(C)(C)O)CCC45C)CCC3O2)C(NC(C)=O)C(O)C1O (stereo unspecified)
inactive: Potency [1] | Potency [2] | outcome [3] | Potency [4] | Potency [5] | Potency [6] | Potency [7] | Potency [8] | Potency [9] | Potency [10] | Potency [11] | Potency [12]

CN1CCN(C2=Nc3ccccc3Nc3ccc(O)cc32)CC1
inactive: Potency [1] | Potency [2] | outcome [3] | Potency [4] | Potency [5] | Potency [6] | Potency [7] | Potency [8] | Potency [9] | Potency [10] | Potency [11] | Potency [12]

CC(=O)OC[C@]12[C@H](OC(C)=O)[C@H](OC(=O)c3ccccc3)[C@@H]3[C@@H](OC(C)=O)[C@]1(OC3(C)C)[C@H](C)C[C@H](OC(=O)c1ccccc1)[C@@H]2OC(=O)c1ccccc1
inactive: Potency [1] | Potency [2] | outcome [3] | Potency [4] | Potency [5] | Potency [6] | Potency [7] | Potency [8] | Potency [9] | Potency [10] | Potency [11] | Potency [12]

COc1ccc(C2OCC3C(c4cc(OC)c5c(c4)OCO5)OCC23)cc1OC (stereo unspecified)
inactive: Potency [1] | Potency [2] | outcome [3] | Potency [4] | Potency [5] | Potency [6] | Potency [7] | Potency [8] | Potency [9] | Potency [10] | Potency [11] | Potency [12]

C=C1CC[C@@]2(OC1)O[C@H]1CC3[C@@H]4CC=C5C[C@@H](O)C[C@@H](O[C@@H]6OC[C@H](O)[C@H](O)[C@H]6O[C@@H]6O[C@@H](C)[C@H](O)[C@@H](O)[C@H]6O)[C@]5(C)C4CC[C@]3(C)[C@H]1[C@@H]2C (stereo partly specified)
inactive: Potency [1] | Potency [2] | outcome [3] | Potency [4] | Potency [5] | Potency [6] | Potency [7] | Potency [8] | Potency [9] | Potency [10] | Potency [11] | Potency [12]

COc1ccc(OC2OC(CO[C@@H]3O[C@@H](C)[C@H](O)[C@@H](O)[C@H]3O)C(O)C(O)C2O)cc1OC (stereo partly specified)
inactive: Potency [1] | Potency [2] | outcome [3] | Potency [4] | Potency [5] | Potency [6] | Potency [7] | Potency [8] | Potency [9] | Potency [10] | Potency [11] | Potency [12]

CC(C)=CCC[C@](C)(O[C@@H]1O[C@H](CO[C@@H]2O[C@@H](CO)[C@H](O)[C@H]2O[C@@H]2OC[C@@H](O)[C@H](O)[C@H]2O)[C@@H](O)[C@H](O)[C@H]1O)[C@H]1CC[C@]2(C)[C@@H]1[C@H](O)CC1[C@@]3(C)CC[C@H](O[C@@H]4O[C@H](CO)[C@@H](O)[C@H](O)[C@H]4O[C@@H]4O[C@H](CO)[C@@H](O)[C@H](O)[C@H]4O)C(C)(C)C3CC[C@]12C (stereo partly specified)
inactive: activity change, negative = cytotoxicity [1] 7.16% [at 6.55 µM] | activity change, negative = cytotoxicity [2] 9.01% [at 6.55 µM] | activity change, negative = cytotoxicity [3] 10.9% [at 6.55 µM] | activity change, negative = cytotoxicity [4] 4.94% [at 6.55 µM] | activity change, negative = cytotoxicity [5] -1.43% [at 6.55 µM] | activity change, negative = cytotoxicity [6] 2.28% [at 6.55 µM] | activity change, negative = cytotoxicity [7] 5.39% [at 6.55 µM] | activity change, negative = cytotoxicity [8] -2.38% [at 6.55 µM] | activity change, negative = cytotoxicity [9] 11.1% [at 6.55 µM] | activity change, negative = cytotoxicity [10] 24.5% [at 6.55 µM] | activity change, negative = cytotoxicity [11] 0.809% [at 6.55 µM] | activity change, negative = cytotoxicity [12] 0.454% [at 6.55 µM]

C=C(C)[C@@H]1CC[C@]2(C(=O)O)CC[C@]3(C)[C@H](CCC4[C@@]5(C)CCC(=O)C(C)(C)C5C(O)C[C@]43C)C12 (stereo partly specified)
inactive: Potency [1] | Potency [2] | outcome [3] | Potency [4] | Potency [5] | Potency [6] | Potency [7] | Potency [8] | Potency [9] | Potency [10] | Potency [11] | Potency [12]

CC(C)=CCc1c(O)cc2oc3cc(C)cc(O)c3c2c1C
inactive: Potency [1] | Potency [2] | outcome [3] | Potency [4] | Potency [5] | Potency [6] | Potency [7] | Potency [8] | Potency [9] | Potency [10] | Potency [11] | Potency [12]

Cc1occc(=O)c1O[C@@H]1O[C@H](COC(=O)CC(C)(O)CC(=O)O)[C@@H](O)[C@H](O)[C@H]1O (stereo partly specified)
inactive: Potency [1] | Potency [2] | outcome [3] | Potency [4] | Potency [5] | Potency [6] | Potency [7] | Potency [8] | Potency [9] | Potency [10] | Potency [11] | Potency [12]

COC(=O)C1=COC(O[C@@H]2O[C@H](CO)[C@@H](O)[C@H](O)[C@H]2O)/C(=C\COC(=O)/C=C/c2ccccc2)C1CC(=O)OCCc1ccc(O)cc1 (stereo partly specified)
inactive: Potency [1] | Potency [2] | outcome [3] | Potency [4] | Potency [5] | Potency [6] | Potency [7] | Potency [8] | Potency [9] | Potency [10] | Potency [11] | Potency [12]
